Results taken from PubChem BioAssay (NCATS).
Where “and” joins values, the source holds several entries; their conditions need not be identical. Equal values may be shown once. Inconclusive results are not listed. Where a structure was tested more than once in an assay, its records may differ in their call. Calls of active or inactive are those of the source. Calls follow the shape of the dose curve; as a rule, active = well fitted curve in the direction sought with a large enough effect; inconclusive = small, poorly fitted or top-dose-only effect, or another doubt; inactive = no such curve, though single readings can be large; an effect the other way counts as inactive or inconclusive.

Key:
[1] = Identifying Small Molecule Inhibitors of Pancreatic Cancer Stem Cells (Panc1, Spheroid) (AID 1259359);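 also: potency is read from the fitted curve at half-maximal effect; compound exposure lasted 48 h before reading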
In short: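 After a 4 h attachment period, compounds were pinned into wells and cultures held 48 h under standard incubator conditions. Viability was then measured as CellTiter-Glo luminescence following 10 min at room temperature.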

[2] = Identifying Small Molecule Inhibitors of Pancreatic Cancer Stem Cells (A278, Adherent) (AID 1259361);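 also: viability read after 48 h compound exposure; nearly all actives have a fitted effect of over 35% in size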
In short: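 Endpoint: ATP-based luminescence, 48 h drug exposure. Bortezomib at 9.2 uM final as full-kill control; DMSO vehicle as negative control; activity normalized between vehicle and cell-free wells.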

[3] = P-glycoprotein substrates identified in KB-3-1 adenocarcinoma cell line, qHTS therapeutic library screen (AID 1346986); also: nearly all actives have a fitted effect of over 60% in size;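 also: potency is read from the fitted curve at half-maximal effect; potency is for cytotoxicity meaning loss of cell viability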
In short: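 Compounds were tested in dose-response against KB-3-1 and KB-8-5-11 cells at 37 degree C for 72 h, and viability was measured by luminescence. AC50 values came from curve fitting with class-based activity calls.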

[4] = P-glycoprotein substrates identified in KB-8-5-11 adenocarcinoma cell line, qHTS therapeutic library screen (AID 1346987); also: nearly all actives have a fitted effect of over 65% in size; also: potency is read from the fitted curve at half-maximal effect
In short: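 KB-8-5-11: colchicine-selected sub-line of KB-3-1 over-expressing P-gp; assay medium lacked colchicine. 72 h drug exposure at 37 degree C, CellTiter-Glo.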

[5] = NS1 protein of Zika virus - qHTS assay to identify small molecule inhibitors in human HEK 293 cells (AID 1347053); also: nearly all actives have a fitted effect of over 55% in size; also: potency is read from the fitted curve at half-maximal effect
In short: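 HEK 293; 20 h pre-culture, 37 C/5% CO2; cpd 1 h pre-infection; ZIKV MR766, MOI = 0.5, 24 h, 37 C; TR-FRET NS1 readout (two anti-NS1 Abs); norm. to no-virus vs infected.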

[6] = qHTS of pediatric cancer cell lines to identify multiple opportunities for drug repurposing: Primary screen for TC32 cells (AID 1347089); also: nearly all actives have a fitted effect of over 60% in size; also: potency is read from the fitted curve at half-maximal effect
In short: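 qHTS, TC32, 48 h drug treatment, CellTiter-Glo luminescence as a proxy for metabolically active cells; primary top concentration 46 µM (MIPE 11-pt, NPC 8-pt); confirmatory 11-pt.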

[7] = qHTS of pediatric cancer cell lines to identify multiple opportunities for drug repurposing: Primary screen for DAOY cells (AID 1347090); also: nearly all actives have a fitted effect of over 55% in size; also: potency is read from the fitted curve at half-maximal effect
In short: (§1)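 Viability measured as metabolically active cells via CellTiter-Glo luminescence following 48 hours of compound exposure, 11-point dilutions in confirmatory testing. 500-1,000 cells/well plated 5 hours before dosing; controls were DMSO and 2.3 µM bortezomib.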

[8] = qHTS of pediatric cancer cell lines to identify multiple opportunities for drug repurposing: Primary screen for SJ-GBM2 cells (AID 1347091); also: potency is read from the fitted curve at half-maximal effect
In short: as §1

[9] = qHTS of pediatric cancer cell lines to identify multiple opportunities for drug repurposing: Primary screen for A673 cells (AID 1347092); also: nearly all actives have a fitted effect of over 45% in size; also: potency is read from the fitted curve at half-maximal effect
In short: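 Luminescence from CellTiter-Glo, taken after 15 min at room temperature, served as the proxy for metabolically active cells following 48 h treatment. Both potency and efficacy were taken from curves fitted to the titration data.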

[10] = qHTS of pediatric cancer cell lines to identify multiple opportunities for drug repurposing: Primary screen for SK-N-MC cells (AID 1347093); also: potency is read from the fitted curve at half-maximal effect
In short: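 Metabolically active cells were quantified by ATP-dependent luminescence (CellTiter-Glo, 15 min at room temperature) following 48 h treatment. Cells had been plated at 500-1,000 per well and settled for 5 h beforehand.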

[11] = qHTS of pediatric cancer cell lines to identify multiple opportunities for drug repurposing: Primary screen for BT-37 cells (AID 1347094); also: potency is read from the fitted curve at half-maximal effect
In short: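 Primary screen of approved and investigational compounds on cells in growth media at 37 degrees C, 5% CO2. MIPE set at 11-point and NPC set at 8-point dilutions; viability scored by ATP-based luminescence at 48 hours.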

[12] = Identifying Small Molecule Inhibitors of Pancreatic Cancer Stem Cells (Panc1, Adherent) (AID 1259362); settings: Potency: viability; also: potency is read from the fitted curve at half-maximal effect
In short: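 Luminescent ATP readout (CellTiter-Glo) quantifies surviving cells after a 48 h drug incubation. Normalization uses DMSO wells as no inhibition and media-only wells as full inhibition; bortezomib served as positive control.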

[13] = Identifying Small Molecule Inhibitors of Pancreatic Cancer Stem Cells (SN12C, Spheroid) (AID 1259360); settings: Potency: SN12C spheroid viability; also: potency is read from the fitted curve at half-maximal effect
In short: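 Monolayer and spheroid cultures are compared. Spheroids form over 14 days in stem cell medium on hydrogel-coated low-attachment plates, then are exposed to compound for 48 h before CellTiter-Glo luminescence.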

SMILES	Potency [1]	IC50 (viability decrease) [2]	Potency [3]	Potency [4]	Potency [5]	Potency [6]	Potency [7]	Potency [8]	Potency [9]	Potency [10]	Potency [11]	Potency [12]	Potency [13]
Cc1nc2cnc3ccc(C#Cc4cccnc4)cc3c2n1-c1ccc(C(C)(C)C#N)cc1	18.7 µM (active)	0.187 µM (active)	inactive	37.2 nM (active) and inactive	0.935 µM (active)	0.33 µM (active)	0.118 µM (active)	0.332 µM (active)	0.0093 µM (active)	0.0469 µM (active)	0.217 µM (active)		
CN1CCN(c2cc(C(=O)Nc3ccc4c(c3)-c3c(c(C(N)=O)nn3-c3ccc(F)cc3)CC4)c(Cl)cn2)CC1	23.5 µM (active)	23.5 µM (active)	29.1 µM (active)	23.5 µM (active)	26.4 µM (active)	inactive	11.8 µM (active)		2.35 µM (active)		24.3 µM (active)		
COc1cc(=C2C=c3ccccc3=N2)[nH]c1=Cc1[nH]c(C)cc1C	1.48 µM (active)	14.8 µM (active)		2.96 µM (active)		inactive		1.18 µM (active)	4.69 µM (active)	3.72 µM (active)	7.69 µM (active)		
CC[C@@H]1C(=O)N(C)c2cnc(Nc3ccc(C(=O)NC4CCN(C)CC4)cc3OC)nc2N1C1CCCC1	0.0083 µM (active)	0.0132 µM (active)		0.418 µM (active)	0.0332 µM (active)	0.234 µM (active)		0.0372 µM (active)	0.0372 µM (active)	0.059 µM (active)	0.172 µM (active)	0.0093 µM (active)	
CCN(CC)CCCCNc1ncc2cc(-c3cc(OC)cc(OC)c3)c(NC(=O)NC(C)(C)C)nc2n1	18.7 µM (active)	5.26 µM (active)	23.1 µM (active)			inactive	inactive	14.8 µM (active)	18.7 µM (active)	23.5 µM (active)	19.3 µM (active)	inactive	
C=CC(=O)Nc1cc2c(Nc3ccc(F)c(Cl)c3)ncnc2cc1C#CC(C)(C)N1CCN(C)CC1	5.26 µM (active)	6.62 µM (active)	9.2 µM (active)	16.4 µM (active)	13.2 µM (active)	11.7 µM (active)	5.9 µM (active)	2.96 µM (active)	1.48 µM (active)		3.85 µM (active)	11.8 µM (active)	6.62 µM (active)
CC1(C)OC2=C(C(=O)c3ccccc3C2=O)[C@H](NCc2ccccc2)[C@H]1O	0.743 µM (active)			9.35 µM (active)		18.6 µM (active)	5.9 µM (active)	7.43 µM (active)	0.469 µM (active)	1.48 µM (active)	8.63 µM (active)	3.32 µM (active)	23.5 µM (active)
COc1cc2ncnc(Nc3ccc(F)c(Cl)c3)c2cc1NC(=O)C=CCN1CCCCC1	23.5 µM (active)	16.6 µM (active)	inactive	inactive		inactive		8.33 µM (active)	18.7 µM (active)		24.3 µM (active)	23.5 µM (active)	29.6 µM (active)
CCN1CCN(CC(=O)Nc2ccc(-c3cccc4c(=O)cc(N5CCOCC5)oc34)c3sc4ccccc4c23)CC1	16.6 µM (active)	4.18 µM (active)	1.88 µM (active)		inactive			0.743 µM (active)	2.35 µM (active)	0.59 µM (active)	4.85 µM (active)	23.5 µM (active)	14.8 µM (active)
Cc1cccc(C=NNc2cc(N3CCOCC3)nc(OCCc3ccccn3)n2)c1	23.5 µM (active)				23.5 µM (active)			1.32 µM (active)	7.43 µM (active)				
CC(C)(C)c1cnc(CSc2cnc(NC(=O)C3CCNCC3)s2)o1	0.418 µM (active)			inactive	1.32 µM (active)	1.31 µM (active)	0.935 µM (active)	0.187 µM (active)	0.0469 µM (active)	0.332 µM (active)	0.385 µM (active)		
CC(=O)OCCN1C(=O)c2c(C)nc3ccc(S(=O)(=O)N4CCOCC4)cc3c2C1=O		inactive	inactive	inactive	inactive	inactive	inactive		7.43 µM (active)	20.9 µM (active)	5.44 µM (active)	10.5 µM (active)	inactive
C1Cc2[nH]nc(-c3nn[nH]n3)c2C1		inactive	inactive		inactive	inactive	inactive	inactive	inactive		inactive		inactive
Nc1ccccc1NC(=O)c1ccc(CNC(=O)OCc2cccnc2)cc1		inactive		11.8 µM (active) and 9.2 µM (active)	inactive		4.69 µM (active)	4.18 µM (active)	1.48 µM (active)	0.0935 µM (active)	3.85 µM (active)		inactive
COc1cccc2nc(-c3cccs3)nc(NN3C(=O)C=C(C)C3=O)c12		0.469 µM (active)		469 nM (active) and 1.64 µM (active)	3.72 µM (active)	1.86 µM (active)	2.35 µM (active)		2.35 µM (active)	0.0148 µM (active)	0.863 µM (active)	16.6 µM (active)	20.9 µM (active)
C[C@@H](Oc1cc(-c2cnn(C3CCNCC3)c2)cnc1N)c1c(Cl)ccc(F)c1Cl		4.18 µM (active)		13.2 µM (active) and 16.4 µM (active) and 11.6 µM (active)		20.8 µM (active)			14.8 µM (active)	2.35 µM (active)			20.9 µM (active)
COc1cc2c(Oc3ccc(NC(=O)C4(C(=O)Nc5ccc(F)cc5)CC4)cc3F)ccnc2cc1OCCCN1CCOCC1		4.69 µM (active)				5.87 µM (active)	18.7 µM (active)		2.35 µM (active)	0.743 µM (active)	27.3 µM (active)		23.5 µM (active)
Cc1ccc(C(=O)Nc2ccc(CN3CCN(C)CC3)c(C(F)(F)F)c2)cc1C#Cc1cnc2cccnn12		5.26 µM (active)		2.09 µM (active) and 3.66 µM (active)	11.8 µM (active)	14.7 µM (active)		3.72 µM (active)	2.35 µM (active)	2.35 µM (active)	6.85 µM (active)	23.5 µM (active)	23.5 µM (active)
Clc1ccc2ncc(-c3cccc(NC4CNC4)n3)n2c1			inactive	inactive	inactive	inactive			4.69 µM (active)	7.43 µM (active)	17.2 µM (active)	inactive	inactive
COc1cc2ncn(-c3cc(OCc4ccccc4C(F)(F)F)c(C(N)=O)s3)c2cc1OC		1.48 µM (active)		0.935 µM (active)			0.372 µM (active)	0.662 µM (active)	0.469 µM (active)	0.469 µM (active)	19.3 µM (active)		inactive
Cn1c2cc(S(C)=O)sc2c2cnn(Cc3cccc(N)c3)c(=O)c21 (stereo unspecified)		inactive			inactive	inactive		inactive	inactive	inactive	inactive		inactive
COc1ccc(OC)c(-c2nnc3ccc(-c4ccc(OC)c(O[C@@H]5CCOC5)c4)nn23)c1		5.9 µM (active)		4.61 µM (active)	9.35 µM (active)	inactive			14.8 µM (active)	18.7 µM (active)	27.3 µM (active)		18.7 µM (active)
CN(C)CCCN=c1c2ccccc2n(C)c2[nH]c(=O)n(C)c(=O)c12		11.8 µM (active)						1.87 µM (active)	2.96 µM (active)	2.96 µM (active)	4.85 µM (active)		inactive
Cc1cc(Nc2cc(N3CCN(C)CC3)nc(C=Cc3ccccc3)n2)n[nH]1		2.35 µM (active)		6.05 µM (active)	21.5 µM (active)	6.02 µM (active)	42.9 µM (active)	13.6 µM (active)	10.8 µM (active)	1.52 µM (active)	44.4 µM (active)		inactive
C=CC(=O)Nc1cc2c(Nc3ccc(F)c(Cl)c3)ncnc2cc1OCCCN1CCOCC1		16.6 µM (active)	inactive			inactive	18.7 µM (active)	16.8 µM (active)	4.69 µM (active)	2.35 µM (active)	6.85 µM (active)		20.9 µM (active)
CC(C)(C)OC(=O)Nc1ccc(-c2cc(C(=O)NCCCCCCC(=O)NO)no2)cc1		2.35 µM (active)		8.33 µM (active)	26.4 µM (active)	9.3 µM (active)	4.69 µM (active)	1.48 µM (active)	2.96 µM (active)	0.833 µM (active)	5.44 µM (active)		16.6 µM (active)
O=C(C=Cc1cccnc1)NCCCCC1CCN(C(=O)c2ccccc2)CC1		inactive			inactive		inactive					inactive	0.0021 µM (active)
O=C(c1ccc(Nc2nccc(-c3cc4ccccc4s3)n2)cc1)N1CCC(N2CCCC2)CC1		18.7 µM (active)	6.51 µM (active)		6.62 µM (active)		23.5 µM (active)	13.2 µM (active)	7.43 µM (active)	5.26 µM (active)	24.3 µM (active)		23.5 µM (active)
Nc1nc(-c2nn(Cc3ccccc3F)c3ncccc23)nc(N)c1N1CCOCC1		inactive		inactive	inactive		inactive				inactive		inactive
O=C(O)[C@H](Cc1c[nH]c2ccccc12)N1C(=O)c2ccccc2C1=O				inactive	inactive	inactive	inactive			48.1 µM (active)	inactive	inactive	inactive
